{"source": "ChEMBL document CHEMBL3988442", "about": "“University of Dundee, Small-Polar-MMV Screening Library” (2021)"}
{"molecular_target": "T1, Arginase-2, mitochondrial (Homo sapiens) (UniProt P78540)", "T1 sequence (whole entry)": "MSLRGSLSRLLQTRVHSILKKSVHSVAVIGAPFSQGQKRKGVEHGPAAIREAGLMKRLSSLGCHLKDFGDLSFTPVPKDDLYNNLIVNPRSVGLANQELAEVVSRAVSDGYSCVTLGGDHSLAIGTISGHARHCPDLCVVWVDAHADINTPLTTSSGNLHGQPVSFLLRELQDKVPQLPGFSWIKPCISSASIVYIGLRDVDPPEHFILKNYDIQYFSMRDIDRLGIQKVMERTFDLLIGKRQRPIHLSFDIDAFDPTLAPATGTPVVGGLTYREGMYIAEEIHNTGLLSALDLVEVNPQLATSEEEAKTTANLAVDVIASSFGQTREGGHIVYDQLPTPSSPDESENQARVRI", "assay": "in vitro enzyme assay to detect the production of urea directly proportional to the activity of Arginase II", "assay_type": "functional", "design": "scale not given: in the data most compounds retested in dose-response had high values", "details": "30 µM", "units": {"Percent Effect": "%"}}
{"molecule": "CN(Cc1ccco1)[C@@H]1CN(Cc2ccc(F)cc2)[C@@H]2CCCO[C@H]12", "Percent Effect": 2.7}
{"molecule": "CNC(=O)[C@H]1C[C@@H]2CN(C(=O)c3ccoc3)C[C@@H]2N1S(C)(=O)=O", "Percent Effect": 10.3}
{"molecule": "Cc1ncsc1C(=O)N1CCCC(c2nccn2Cc2cscn2)C1", "note": "(stereo not given)", "Percent Effect": 10.3}
{"molecule": "COc1ccc(-c2nc(CN3CC(n4cccn4)C3)no2)cc1", "Percent Effect": 0.54}
{"molecule": "CC(C)[C@H](NC(=O)Cn1nc2c(cc1=O)CCCC2)C(=O)O", "Percent Effect": 13.5}
{"molecule": "Cc1ccc(C(C(=O)O)N2CCCN(Cc3ccccn3)CC2)c(F)c1", "note": "(stereo not given)", "Percent Effect": 8.11}
{"molecule": "O=C(Cn1nc2c(cc1=O)CSCC2)N[C@@H](Cc1ccccc1)C(=O)O", "Percent Effect": 11.3}
{"molecule": "NC(=O)CN1CCC(c2cncc(-c3cccc(Cl)c3)n2)CC1", "Percent Effect": 2.7}
{"molecule": "CNC(=O)[C@@H]1CCO[C@@H]2CCN(CCc3ccccc3)C[C@H]21", "Percent Effect": 8.11}
{"molecule": "COc1cc(C2SC(C)=Nc3c2c(=O)[nH]n3C2CCCC2)ccc1O", "note": "(stereo not given)", "Percent Effect": 3.78}
{"molecule": "CNC(=O)[C@@H]1C[C@H]2CN(C(=O)c3ccco3)C[C@H]2N1C(C)C", "Percent Effect": 9.19}
{"molecule": "COc1ccccc1Oc1ncccc1CNC(=O)[C@H](C)O", "Percent Effect": 4.87}
{"molecule": "CN(Cc1ccncc1)C1CC2(CCN(Cc3ccccn3)CC2)C1", "Percent Effect": 5.95}
{"molecule": "CN(C)C(=O)[C@@H]1CCO[C@@H]2CCN(CCOCc3ccccc3)C[C@H]21", "Percent Effect": 2.7}
{"molecule": "COc1ccc2c(c1)OCC(CNC(=O)c1cc[nH]c1C)C2", "note": "(stereo not given)", "Percent Effect": 8.11}
{"molecule": "CC(C)CN1CCC(NC(=O)c2ccc(F)cc2F)CC1", "Percent Effect": 7.03}
{"molecule": "CC1=Nc2c(c(=O)[nH]n2C2CCOCC2)C(c2cccc(O)c2)S1", "note": "(stereo not given)", "Percent Effect": 2.7}
{"molecule": "COc1ccc(C(=O)N(CCC#N)Cc2ccccn2)cc1", "Percent Effect": 1.62}
{"molecule": "CC1=Nc2c(c(=O)[nH]n2C2CCCC2)C(c2ccc(C(=O)O)cc2)S1", "note": "(stereo not given)", "Percent Effect": 7.03}
{"molecule": "CCC(C(=O)NCc1ccncc1)N(c1ccc(F)cc1)S(C)(=O)=O", "note": "(stereo not given)", "Percent Effect": 8.11}
{"molecule": "CCN1CCC(NC(=O)c2ccc(F)cc2I)CC1", "Percent Effect": -1.62}
{"molecule": "CN(Cc1cccnc1)C1CC2(CCN(Cc3ccccn3)CC2)C1", "Percent Effect": 2.7}
{"molecule": "COc1ccc(NC2CCc3c2[nH]c(=O)n(C2CCCCC2)c3=O)cc1", "note": "(stereo not given)", "Percent Effect": 4.87}
{"molecule": "O=C(Cn1nc2c(cc1=O)CCCC2)NC(C(=O)O)c1ccccc1", "note": "(stereo not given)", "Percent Effect": -2.7}
{"molecule": "CC[C@@H](NC(C)=O)C(=O)NCc1cccnc1Oc1ccccc1OC", "Percent Effect": 4.87}
{"molecule": "CN1CCC(N(Cc2ccccc2F)C(=O)NCc2ccncc2)CC1", "Percent Effect": 5.95}
{"molecule": "c1ccc(OC2COC3(CCN(CC4CC4)CC3)C2)nc1", "note": "(stereo not given)", "Percent Effect": -16.8}
{"molecule": "Cc1nsc(N2CCCN(C(=O)NCc3cc(C)on3)CC2)n1", "Percent Effect": 8.11}
{"molecule": "O=C(NCc1ccccn1)[C@]12COC[C@H]1CN(Cc1cccnc1)C2", "Percent Effect": -5.95}
{"molecule": "Cc1ccc(C(=O)N(CCC#N)Cc2ccccn2)cc1C", "Percent Effect": 3.78}
{"molecule": "Cc1nn(C)cc1C(=O)N1CCCC(c2nccn2Cc2cscn2)C1", "note": "(stereo not given)", "Percent Effect": -12.4}
{"molecule": "CC1=Nc2c(c(=O)[nH]n2C2CCCCC2)C(c2cccnc2)S1", "note": "(stereo not given)", "Percent Effect": 2.7}
{"molecule": "CC(C)C(NC(=O)Cn1nc2c(cc1=O)CCCC2)C(=O)O", "note": "(stereo not given)", "Percent Effect": 7.03}
{"molecule": "COc1ccc2c(c1)OCC(CNC(=O)c1cnc(O)cn1)C2", "note": "(stereo not given)", "Percent Effect": 10.3}
{"molecule": "COCCC(=O)NCC1COc2cc(OC)ccc2C1", "note": "(stereo not given)", "Percent Effect": 5.95}
{"molecule": "CC(C)(C)n1cc(NC(=O)C2CN(Cc3ccccc3)CCO2)cn1", "note": "(stereo not given)", "Percent Effect": 0.54}
{"molecule": "Cn1cc(CN2C[C@@H]3COC[C@]3(C(=O)NCCc3ccccc3)C2)cn1", "Percent Effect": 12.4}
{"molecule": "OC(CN(Cc1ccccc1)Cc1cccnc1)c1cccs1", "note": "(stereo not given)", "Percent Effect": -5.95}
{"molecule": "CN(CC(=O)N1CCCC1c1noc(C2CC2)n1)S(C)(=O)=O", "note": "(stereo not given)", "Percent Effect": 3.78}
{"molecule": "CN1[C@H]2CC[C@@H]1CN(C(=O)CCc1csc(N)n1)CC2", "Percent Effect": 3.78}
